Bioassay records from PubChem.
Most compounds without a hit are left out; they make up all but 3.5% or so of the library.
MITF inh – blocks human microphthalmia-associated transcription factor. inhibition, % at 2.6 µM. AlphaScreen MITF homodimerization, bead proximity signal. 650,000 tested, 0.91% active. O75030. AID 1259374; in the data active = inhibition above about 50%;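 note: 0% = vehicle wells with protein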
FBW7 act – human FBW7 E3 ligase activation, primary screen; Q969H0; AlphaScreen FBW7–phospho-cyclin E peptide binding, activator screen; normalized activity (activation), % at 26.1 µM; 650,000 tested, 0.13% active; in the data active = normalized activity above about 1.9%;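 note: purified mutant Fbw7 with reduced substrate affinity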
Target sequence (Q969H0 whole entry, looked up): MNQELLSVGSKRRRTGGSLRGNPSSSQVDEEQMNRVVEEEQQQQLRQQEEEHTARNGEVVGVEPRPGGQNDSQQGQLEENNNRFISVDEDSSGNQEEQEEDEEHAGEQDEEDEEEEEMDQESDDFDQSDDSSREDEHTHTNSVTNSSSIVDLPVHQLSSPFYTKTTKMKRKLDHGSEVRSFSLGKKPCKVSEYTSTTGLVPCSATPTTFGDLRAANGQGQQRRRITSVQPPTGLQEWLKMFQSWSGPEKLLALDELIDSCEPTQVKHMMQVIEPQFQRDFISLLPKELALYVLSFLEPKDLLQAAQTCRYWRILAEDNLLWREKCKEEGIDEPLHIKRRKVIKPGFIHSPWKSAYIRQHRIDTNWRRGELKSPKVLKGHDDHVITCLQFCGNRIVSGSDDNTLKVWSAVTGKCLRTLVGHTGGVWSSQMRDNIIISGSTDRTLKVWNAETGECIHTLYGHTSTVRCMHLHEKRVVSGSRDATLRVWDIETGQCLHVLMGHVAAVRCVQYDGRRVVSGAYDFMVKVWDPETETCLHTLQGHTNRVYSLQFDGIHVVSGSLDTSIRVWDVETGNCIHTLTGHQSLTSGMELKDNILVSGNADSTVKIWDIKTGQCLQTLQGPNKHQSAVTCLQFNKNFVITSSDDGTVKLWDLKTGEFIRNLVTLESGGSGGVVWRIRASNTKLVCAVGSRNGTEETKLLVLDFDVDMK
TEAD-YAP block – TEAD-YAP interaction inhibition. HEK-TIYL cells, TEAD-Gal4/YAP UAS-luciferase luminescence. 640,000 tested, 1.4% active. inhibition, % at 9.12 µM. AID 1259422; in the data active = inhibition above about 32%;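 note: 0% = median of test compound wells and 100% = reference inhibitor wells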
GPR151 ag – human GPR151 activation; Q8TDV0; PathHunter beta-arrestin GPR151 cells, luminescence; activation, % at 11.2 µM; 650,000 tested, 1% active; AID 1508602; in the data active = activation above about 4.9%;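 note: 0% = median of compound wells and 100% = cells with positive control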
GPR151 confirm – human GPR151 activation, confirmation screen; GPR151 PathHunter beta-arrestin cells, luminescence, 90 min; % of EA-reagent control over plate median; shares compounds with GPR151 ag; activation, % at 11.2 µM; AID 1508609; 6,700 tested, under 10 active;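 active = mean percent activation across replicates above the confirmation screen cutoff of 4.91%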
GPR119 ag – activates human GPR119 in a GPR151 counter-screen; shares compounds with GPR151 ag; GPR119 PathHunter beta-arrestin cells, luminescence, 90 min; 0 = compound-well median, 100 = enzyme-acceptor control; activation, % at 11.2 µM; 6,700 tested, 0.3% active;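 active = mean percent activation in the counterscreen above 29.09%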;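 note: counterscreen on off-target GPR119 to flag nonselective hits from the GPR151 activator screen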
* hit, by the source's call.

Results for COc1nc(Nc2cccc(C)c2)nc(N2CCCCC2)n1 ?
MITF inh: 14; FBW7 act: 0; TEAD-YAP block: -7; GPR151 ag: 0

Results for COc1ccc(OC)c(Cc2nnc(CCC(=O)NCc3nc4ccccc4s3)o2)c1 ?
MITF inh: -6; FBW7 act: 0; TEAD-YAP block: -9; GPR151 ag: 6.3*; GPR151 confirm: 1; GPR119 ag: 12

How did Cc1ccc(Cl)cc1NC(=O)CSc1nnc(-c2ccco2)o1 do in these assays?
MITF inh: 15; FBW7 act: 0; TEAD-YAP block: -5; GPR151 ag: 0

Results for COc1cccc(OCCCOc2ccccc2C(C)=O)c1 ?
MITF inh: -4; FBW7 act: 0; TEAD-YAP block: -10; GPR151 ag: 1

What do the screens show for `Cc1ccc(-c2n[nH]c(=S)n2/N=C\c2ccc(O)c(O)c2)cc1`?
MITF inh: -66; FBW7 act: 0; TEAD-YAP block: -11; GPR151 ag: 0

How did COc1ccc(-c2cc(C(=O)Nc3ccc(OC)cc3OC)no2)cc1 do in these assays?
MITF inh: 6; FBW7 act: 0; TEAD-YAP block: 6; GPR151 ag: 0

How did COC(=O)CSc1nnc(COc2ccccc2OC)n1C do in these assays?
MITF inh: 2; FBW7 act: 0; TEAD-YAP block: -5; GPR151 ag: 5.3*; GPR151 confirm: 1; GPR119 ag: 4

What do the screens show for `Cc1ccc(C(=O)Nc2ccc(S(=O)(=O)N3CCCCC3c3cccnc3)cc2)cc1` (centres undefined)?
MITF inh: -17; FBW7 act: 0; TEAD-YAP block: 12; GPR151 ag: -1

Results for COc1ccc(-c2nc(NCCCN3CCCC3=O)c3ncn(-c4ccccc4)c3n2)cc1 ?
MITF inh: 10; FBW7 act: 0; TEAD-YAP block: 20; GPR151 ag: 3

Results for Nc1nnc(SCC(=O)c2c(-c3ccccc3)[nH]c3ccccc23)s1 ?
MITF inh: 20; FBW7 act: 0; TEAD-YAP block: -5; GPR151 ag: -1

What do the screens show for `CCCN(CCC)Cc1c(C(=O)O)nnn1-c1nonc1N`?
MITF inh: 8; FBW7 act: 0; TEAD-YAP block: 0; GPR151 ag: 6.0*; GPR151 confirm: -1; GPR119 ag: -4

What do the screens show for `CCOC(=O)N1CCN(c2cc(C)nc3c(-c4ccccc4OC)c(C)nn23)CC1`?
MITF inh: 6; FBW7 act: 0; TEAD-YAP block: 14; GPR151 ag: 1

How did CCOc1ccc(CCNC(=O)c2cn(-c3ccc(OC)cc3)c(=O)c3ccccc23)cc1 do in these assays?
MITF inh: -49; FBW7 act: 0; TEAD-YAP block: 11; GPR151 ag: 7.0*; GPR151 confirm: 0; GPR119 ag: -6

What do the screens show for `CCN(CC)C(=O)COc1ccc2c(C)cc(=O)oc2c1C`?
MITF inh: 18; FBW7 act: 0; TEAD-YAP block: -11; GPR151 ag: 0

What do the screens show for `O=C1CSC(c2ccc(Cl)cc2)N1Cc1cn2ccccc2n1` (centres undefined)?
MITF inh: -8; FBW7 act: 0; TEAD-YAP block: 5; GPR151 ag: 5.0*; GPR151 confirm: 0; GPR119 ag: -2

How did Cc1cc(OCCCN2CCOCC2)ccc1C(C)C do in these assays?
MITF inh: 18; FBW7 act: 0; TEAD-YAP block: -17; GPR151 ag: -1

How did COc1cc([N+](=O)[O-])ccc1NC(=O)Nc1ccc(Cl)cc1F do in these assays?
MITF inh: -6; FBW7 act: 0; TEAD-YAP block: -1; GPR151 ag: 6.2*; GPR151 confirm: 2; GPR119 ag: 9

How did Cc1c(C(=O)c2ccccc2)oc2ccc(NC(=O)c3cccs3)cc12 do in these assays?
MITF inh: 5; FBW7 act: 0; TEAD-YAP block: -54; GPR151 ag: -1

How did CC(=O)N1CC(C)Oc2cc(S(=O)(=O)Nc3ccccc3Cl)ccc21 (centres undefined) do in these assays?
MITF inh: 0; FBW7 act: 0; TEAD-YAP block: 4; GPR151 ag: 1

What do the screens show for `CCOc1ccccc1OCCCN1CCNCC1`?
MITF inh: -8; FBW7 act: 0; TEAD-YAP block: -5; GPR151 ag: 0

What do the screens show for `COc1ccc(C)cc1S(=O)(=O)N(CC(=O)N1CCOCC1)Cc1ccccc1`?
MITF inh: 9; FBW7 act: 0; TEAD-YAP block: 3; GPR151 ag: 12*; GPR151 confirm: -1; GPR119 ag: -5

How did Cn1c(=O)c2ncn(CC(=O)N/N=C/c3cc(Cl)ccc3O)c2n(C)c1=O do in these assays?
MITF inh: 42; FBW7 act: -1; TEAD-YAP block: 8; GPR151 ag: 2

How did CC(C)CC(=O)NS(=O)(=O)c1ccc(NC(=O)c2ccccc2Cl)cc1 do in these assays?
MITF inh: 2; FBW7 act: 0; TEAD-YAP block: -9; GPR151 ag: 5.1*; GPR151 confirm: 1; GPR119 ag: -8

Results for COc1ccc(S(=O)(=O)NCC2CCCN(C(=O)c3sccc3C)C2)cc1 (centres undefined) ?
MITF inh: -10; FBW7 act: 0; TEAD-YAP block: 17; GPR151 ag: 5.5*; GPR151 confirm: 1; GPR119 ag: 8

Results for CN(C)c1ccc(C(=NO)c2ccc(N(C)C)cc2)cc1 ?
MITF inh: 8; FBW7 act: 0; TEAD-YAP block: 21; GPR151 ag: 0

What do the screens show for `O=C(COc1ccc(C(=O)N2CCN(CCc3ccccc3)CC2)cc1)C1CC1`?
MITF inh: 15; FBW7 act: 0; TEAD-YAP block: 3; GPR151 ag: 5.1*; GPR151 confirm: -1; GPR119 ag: 7

How did CS(=O)(=O)N1CCN(C(=O)c2ccc(Cl)cc2)CC1 do in these assays?
MITF inh: 15; FBW7 act: 0; TEAD-YAP block: 2; GPR151 ag: 7.8*; GPR151 confirm: 1; GPR119 ag: 11

Results for COc1ccc(-c2noc(CC(=O)Nc3cccc(C)n3)n2)cc1 ?
MITF inh: 4; FBW7 act: 0; TEAD-YAP block: 2; GPR151 ag: 5.5*; GPR151 confirm: 1; GPR119 ag: -8

How did C=CCNC(=O)c1nn2cccnc2c1Cl do in these assays?
MITF inh: -12; FBW7 act: 0; TEAD-YAP block: -14; GPR151 ag: 5.3*; GPR151 confirm: 1; GPR119 ag: -1
